Results on 13 molecules are retold here after PubChem BioAssay (NCI).

Compounds without any hit were thinned out: in the full panel of roughly 83,000, 20% have a hit.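 Method: cells in 96-well plates; compound added at one concentration; 48 h incubation; percent growth measured; values under 10 scored active.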 Unmarked numbers belong to inactive results. The source made the active and inactive calls.

Among the test systems are HCT-15 colon; HT29 colon; SNB-19 CNS; PC-3 prostate; SK-MEL-5 melanoma; UACC-62 melanoma; LOX IMVI melanoma; SK-MEL-28 melanoma; U251 CNS.
Holding throughout (assay): NCI-60 one-dose screen, 48 h (100 = growth as untreated, 0 = no growth, -100 = all killed)
What all share (settings): 10 µM unless noted

Consider `C[C@]12CCC(=O)C=C1CC[C@H]1[C@@H]3C[C@@H](O)[C@](O)(C(=O)CO)[C@@]3(C)C[C@H](O)[C@@]12F`, for which the growth in the test on HCT-15 colon was 102%; in the test with HT29 colon, 103%; in the test on SNB-19 CNS, 99.9%; with PC-3 prostate, 95.3%; with SK-MEL-5 melanoma it was 101%; in the test on UACC-62 melanoma, 98%. Moreover, the growth is 96% in the test on LOX IMVI melanoma and 107% in the test on SK-MEL-28 melanoma.
As to `N/C(=N\C(N)=N\c1nc2ccccc2s1)c1ccnc(Cl)c1`, the growth with HCT-15 colon is 29.9%; with HT29 colon it was 13.7%; with SNB-19 CNS, 39.4%; in the test on U251 CNS, 33.8%; with PC-3 prostate, 37.9%; with SK-MEL-5 melanoma it was 17.3%. Further, the growth with UACC-62 melanoma is 33.9%; in the test with LOX IMVI melanoma, 44.9%; in the test on SK-MEL-28 melanoma, 62.2%.
On to `CCC(=O)Nc1cc2c(cc1Cl)-c1ccccc1C2`, for which the growth in the test with HCT-15 colon is 94.9%; in the test with HT29 colon, 114%; in the test on SNB-19 CNS, 101%; in the test with U251 CNS, 96.4%; in the test with PC-3 prostate, 80.5%; in the test on SK-MEL-5 melanoma it was 93.5%. In addition, the growth is 84.8% in the test on UACC-62 melanoma, 88.2% in the test on LOX IMVI melanoma and 122% with SK-MEL-28 melanoma.
Regarding `N#Cc1c(-c2ccccc2)cc(-c2ccccc2)n(CC(=O)O)c1=O`, the growth with HCT-15 colon was 32.6%; in the test on HT29 colon, 24.2%; in the test with SNB-19 CNS, 58.3%; in the test with U251 CNS it was 47.5%; in the test with PC-3 prostate, 70.4%; with SK-MEL-5 melanoma it was 40.6%. Further, the growth with UACC-62 melanoma was 28.6%; in the test on LOX IMVI melanoma it was 52.5%; in the test with SK-MEL-28 melanoma, 60.6%.
Consider `C#C[C@]1(O)CCC2C3CCc4cc(O)ccc4C3CC[C@@]21C` (some centres undefined), for which the growth is 31.9% with HCT-15 colon; 11.7% in the test on HT29 colon; 53.1% with SNB-19 CNS; 32.2% in the test with U251 CNS; 64.9% in the test on PC-3 prostate; 8.95% (active) in the test with SK-MEL-5 melanoma. For the same molecule, the growth with UACC-62 melanoma is 30.5%; with LOX IMVI melanoma, 41.8%; in the test with SK-MEL-28 melanoma it was 59.2%.
In the case of `COC(=O)[C@H]1[C@H]2C[C@@H]3c4[nH]c5cc(OC)ccc5c4CCN3C[C@H]2C[C@@H](OC(=O)/C=C/c2cc(OC)c(OC)c(OC)c2)[C@@H]1OC`, the growth with HCT-15 colon was 39.9%; in the test on HT29 colon it was -66.1% (active); in the test with SNB-19 CNS, 49.9%; with U251 CNS, 17.4%; in the test with PC-3 prostate it was 44.6%; with UACC-62 melanoma, 87.4%. Also, the figures for the growth in the test on LOX IMVI melanoma and with SK-MEL-28 melanoma were 26.8% and 109%, respectively.
Turning to `COc1ccc(CC(=O)Nc2nn3c(-c4cc(C(F)(F)F)cc(C(F)(F)F)c4)nnc3s2)cc1`, the growth is 62.4% with HCT-15 colon; 83.7% in the test on HT29 colon; 70.1% in the test on SNB-19 CNS; 70.4% in the test with U251 CNS; 84.8% in the test on PC-3 prostate; 2.85% (active) in the test with SK-MEL-5 melanoma. Further, the growth in the test with UACC-62 melanoma was 28.6%; with LOX IMVI melanoma it was 52.3%; in the test on SK-MEL-28 melanoma, 84.5%.
For `c1ccc(-c2nc(Nc3nccnn3)c3ccccc3n2)cc1`, the growth is 98.2% with HCT-15 colon; 98.8% in the test on HT29 colon; 93.6% in the test with SNB-19 CNS; 92.9% in the test on U251 CNS; 101% with PC-3 prostate; 99.1% in the test on SK-MEL-5 melanoma. Also, the growth in the test with UACC-62 melanoma is 87.8%; in the test with LOX IMVI melanoma, 96%; in the test with SK-MEL-28 melanoma, 103%.
As to `c1ccc(Nc2ccc(Nc3nc(-c4ccccc4)nc4ccccc34)cc2)cc1`, the growth is 37.5% in the test with HCT-15 colon; 29.7% in the test with HT29 colon; 100% with SNB-19 CNS; 77% with U251 CNS; 74% with PC-3 prostate; 90.3% with SK-MEL-5 melanoma. Also, the growth was 86.6% in the test with UACC-62 melanoma, 52.4% in the test with LOX IMVI melanoma and 93.7% in the test with SK-MEL-28 melanoma.
For `COc1ccc(-c2nnc3c4[nH]cnc4ncn23)c(OC)c1`, the growth in the test on HCT-15 colon is 29.2%; in the test with HT29 colon it was 19.5%; in the test on SNB-19 CNS, 96%; in the test on U251 CNS it was 41.1%; with SK-MEL-5 melanoma it was 49%; in the test with UACC-62 melanoma it was 23.7%. Further, the growth with LOX IMVI melanoma was 5.63% (active); in the test with SK-MEL-28 melanoma, 84.7%.
Consider `CCN1CCN(c2nc(NNC(=O)Cc3ccccc3)nc(N3CCN(C(c4ccccc4)c4ccccc4)CC3)n2)CC1`, for which the growth is 22.9% in the test on HCT-15 colon; -7.32% (active) in the test on HT29 colon; 84.2% in the test with SNB-19 CNS; 19.1% in the test with U251 CNS; 63.7% with PC-3 prostate; 2.68% (active) with SK-MEL-5 melanoma. In addition, the results for the growth in the test on UACC-62 melanoma, in the test on LOX IMVI melanoma and in the test on SK-MEL-28 melanoma were 84.7%, -54.9% (active) and 92.6%, respectively.
For the molecule `N#Cc1ccc(-c2csc(Nc3ccc4nc5n(c(=O)c4c3)CCC5)n2)cc1`, the growth in the test on HCT-15 colon was 98.2%; in the test with HT29 colon, 105%; with SNB-19 CNS it was 98.1%; with U251 CNS, 96%; in the test with PC-3 prostate it was 110%; with SK-MEL-5 melanoma, 97.4%. Further, the growth in the test with UACC-62 melanoma was 100%; in the test with LOX IMVI melanoma, 101%; in the test with SK-MEL-28 melanoma it was 104%.
Regarding `CC(=O)N1N=C(c2ccc(Nc3ccnc4cc(Cl)ccc34)cc2)CC1c1ccc(Cl)cc1` (centres undefined), the growth was 30.1% in the test on HCT-15 colon; 25.9% in the test with HT29 colon; 65.6% with SNB-19 CNS; 57.9% with U251 CNS; 37.8% with PC-3 prostate; -50.1% (active) with SK-MEL-5 melanoma. Moreover, the growth in the test on UACC-62 melanoma is 44.2%; with LOX IMVI melanoma, 33.6%; with SK-MEL-28 melanoma, 45.9%.
